A number with no mark means an inactive call. Records with an inconclusive call do not appear. Where a call stands in place of a potency, no number is given. The source made the active and inactive calls. Unless noted, calls come from the whole dose curve.
Columns and labels:
[1] = Nuclear factor erythroid 2-related factor 2/antioxidant responsive element (Nrf2/ARE) small molecule agonists: qHTS cell viability counter screen in human keratinocytes (AID 1919968; active = well fitted curve in the direction sought with a large enough effect in the repeat runs; an effect the other way counts as inactive or inconclusive; note: nearly all actives have a fitted effect of over 55% in size)
Method in brief: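 Fluorescence read-out from CellTiter-Fluor after 1 h at 37 C. Wells held HaCaT-derived ARE-luciferase reporter cells (1,500/well) treated 23 h with DMSO-dissolved compounds. Run in the same wells as the luciferase agonist read.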

[2] = Nuclear factor erythroid 2-related factor 2/antioxidant responsive element (Nrf2/ARE) small molecule agonists: luciferase reporter gene qHTS assay in human keratinocytes (AID 1919969); note: nearly all actives have a fitted effect of over 35% in size; note: potency is the fitted concentration of half-maximal effect
[3] = target: Gonadotropin-releasing hormone receptor (Homo sapiens) (UniProt P30968); experiment: Human gonadotropin-releasing hormone receptor (GnRHR) small molecule agonists, calcium flux assay in GnRHR-HEK293 cells (AID 1920063); note: nearly all actives have a fitted effect of over 35% in size
Chain of Gonadotropin-releasing hormone receptor (Homo sapiens) (P30968 whole entry, looked up): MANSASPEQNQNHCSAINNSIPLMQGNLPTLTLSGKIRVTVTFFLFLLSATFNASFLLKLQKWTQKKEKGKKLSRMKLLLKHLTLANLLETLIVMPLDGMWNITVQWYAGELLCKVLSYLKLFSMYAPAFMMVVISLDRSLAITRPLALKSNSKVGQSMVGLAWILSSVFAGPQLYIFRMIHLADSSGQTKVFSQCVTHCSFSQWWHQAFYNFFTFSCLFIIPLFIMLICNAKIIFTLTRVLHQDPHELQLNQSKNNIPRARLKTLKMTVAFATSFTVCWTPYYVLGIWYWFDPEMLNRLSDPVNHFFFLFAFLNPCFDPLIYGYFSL
Method in brief: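 Calcium-dye fluorescence, Ex/Em=480/540, recorded every 1 sec over 3 min after compound addition to GnRHR-HEK293 cells. Cells had been seeded 18 hours earlier and dye-loaded for 1 hour at 37 C. Fifteen concentrations, triplicates.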

[4] = target: KiSS-1 receptor (Homo sapiens) (UniProt Q969F8); experiment: Human kisspeptin (KISS1R) small molecule agonists, calcium flux assay in KISS1R-HEK293 cells (AID 1920064; active = well fitted curve in the direction sought with a large enough effect in the repeat runs; an effect the other way counts as inactive or inconclusive)
Chain of KiSS-1 receptor (Homo sapiens) (Q969F8 whole entry, looked up): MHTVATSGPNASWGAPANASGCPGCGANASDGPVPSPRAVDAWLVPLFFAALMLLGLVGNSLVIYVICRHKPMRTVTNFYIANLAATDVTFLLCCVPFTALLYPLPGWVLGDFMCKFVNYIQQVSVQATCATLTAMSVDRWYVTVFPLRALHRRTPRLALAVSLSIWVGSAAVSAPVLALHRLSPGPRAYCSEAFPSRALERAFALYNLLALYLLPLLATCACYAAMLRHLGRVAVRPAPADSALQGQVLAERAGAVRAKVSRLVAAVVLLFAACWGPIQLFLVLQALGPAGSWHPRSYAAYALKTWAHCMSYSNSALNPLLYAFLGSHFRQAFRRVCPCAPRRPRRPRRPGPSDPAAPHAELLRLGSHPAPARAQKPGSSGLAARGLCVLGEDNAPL
Method in brief: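 Calcium flux read-out: kinetic fluorescence at Ex/Em=480/540, 1 s intervals over 3 min, after pin-tool compound addition to dye-loaded KISS1R-HEK293 cells. Fifteen concentrations, triplicates.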

[5] = G protein-coupled receptor (GPCR) small molecule agonists, calcium flux assay: HEK293 wild type cell line counter screen (AID 1920065)
Method in brief: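 Agonist mode; 18 h seeding at 37 C, 1 h dye load at 37 C; compounds pinned from DMSO, ATP as positive control; kinetic fluorescence 480/540 nm, 3 min, 1 s reads; 15 concentrations, triplicate.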

[6] = p53 small molecule agonists, cell-based qHTS assay with human liver microsomes (AID 1963577);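 note: p53 response element beta-lactamase reporter cells with liver microsomes plus NADPH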
Method in brief: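 In this qHTS, p53 response-element beta-lactamase cells receive test compound together with a microsome/NADPH activating system (0.5 mg/mL final each) and are incubated 16 h at 37 C before LiveBLAzer fluorescence detection.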

[7] = p53 small molecule agonists, cell-based qHTS assay with rat liver microsomes (AID 1963578)
Method in brief: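 Agonist mode in p53RE-bla reporter cells, with compounds co-incubated 16 h at 37 C alongside 0.5 mg/mL rat liver microsomes and 0.5 mg/mL NADPH (final), followed by a 2 h LiveBLAzer detection step.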

[8] = p53 small molecule agonists, cell-based qHTS assay with human liver microsomes: qHTS cell viability counter screen (AID 1963579); note: nearly all actives have a fitted effect of over 45% in size
Method in brief: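 Metabolically activated exposure: compounds, human liver microsomes and NADPH (0.5 mg/mL final apiece) were added to p53RE-bla cells seeded 5 h earlier, left 16 h at 37 C, and then assessed for viability by CellTiter-Glo luminescence.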

[9] = p53 small molecule agonists, cell-based qHTS assay with rat liver microsomes: qHTS cell viability counter screen (AID 1963580); note: nearly all actives have a fitted effect of over 45% in size
Method in brief: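 Cytotoxicity counter screen: intracellular ATP read by CellTiter-Glo luminescence in the p53 reporter wells. HCT-116 p53RE-bla cells were treated for 16 h at 37 C alongside rat liver microsomes and NADPH, each 0.5 mg/mL final.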

[10] = p53 small molecule agonists, cell-based qHTS assay (AID 1963582; active = well fitted activation curve with a large enough effect in the signal ratio in the repeat runs, not every such curve was filed as active; the % refers to the signal ratio)
Method in brief: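 Fluorescence intensity read-out of a beta-lactamase reporter under a p53 response element. Cells were exposed to DMSO-dissolved compounds for 16 h at 37 C, then developed with FRET substrate for 2 h at RT.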

[11] = target: 5-hydroxytryptamine receptor 2A (Homo sapiens) (UniProt P28223); experiment: 5-hydroxytryptamine receptor 2A (HTR2A) small molecule antagonists, cell-based qHTS assay (AID 1963586); note: nearly all actives have a fitted effect of over 45% in size; note: potency is the fitted concentration of half-maximal effect
Chain of 5-hydroxytryptamine receptor 2A (Homo sapiens) (P28223 whole entry, looked up): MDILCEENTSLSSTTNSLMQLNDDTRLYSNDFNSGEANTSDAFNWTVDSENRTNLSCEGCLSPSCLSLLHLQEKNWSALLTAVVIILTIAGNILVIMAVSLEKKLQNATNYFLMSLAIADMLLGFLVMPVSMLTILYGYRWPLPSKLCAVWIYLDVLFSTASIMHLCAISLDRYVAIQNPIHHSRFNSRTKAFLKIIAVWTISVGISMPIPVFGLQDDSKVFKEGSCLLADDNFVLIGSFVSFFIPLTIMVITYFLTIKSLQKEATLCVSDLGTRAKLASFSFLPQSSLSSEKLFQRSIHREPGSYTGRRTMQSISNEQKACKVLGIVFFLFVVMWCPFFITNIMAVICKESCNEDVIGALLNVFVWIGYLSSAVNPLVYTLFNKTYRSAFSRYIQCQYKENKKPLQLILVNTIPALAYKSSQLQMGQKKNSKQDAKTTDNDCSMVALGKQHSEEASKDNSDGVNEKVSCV
Method in brief: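 CHO cells stably expressing human HTR2A were plated for 18 h at 37 C, then loaded with calcium dye for 1 h. Compounds were preincubated 5 min at room temperature before DOI (4 nM solution) was added. Kinetic fluorescence was read for 3 min.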

[12] = target: Muscarinic acetylcholine receptor M1 (Homo sapiens) (UniProt P11229); experiment: Cholinergic receptor muscarinic 1 (CHRM1) small molecule antagonists, cell-based qHTS assay (AID 1963588); note: nearly all actives have a fitted effect of over 40% in size
Chain of Muscarinic acetylcholine receptor M1 (Homo sapiens) (P11229 whole entry, looked up): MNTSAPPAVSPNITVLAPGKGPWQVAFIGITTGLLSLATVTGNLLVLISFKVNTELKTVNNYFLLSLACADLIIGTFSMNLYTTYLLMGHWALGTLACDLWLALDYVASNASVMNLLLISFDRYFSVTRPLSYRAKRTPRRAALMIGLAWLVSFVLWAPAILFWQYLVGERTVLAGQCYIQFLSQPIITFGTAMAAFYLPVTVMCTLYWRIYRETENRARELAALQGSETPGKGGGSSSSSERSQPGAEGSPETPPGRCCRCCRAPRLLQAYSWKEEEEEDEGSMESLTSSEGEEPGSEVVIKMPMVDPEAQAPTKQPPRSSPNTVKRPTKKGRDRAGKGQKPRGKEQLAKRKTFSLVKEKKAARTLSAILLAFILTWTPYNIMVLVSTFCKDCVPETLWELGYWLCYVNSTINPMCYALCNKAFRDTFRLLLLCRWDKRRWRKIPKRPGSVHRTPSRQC
Method in brief: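 Compounds were tested at 15 concentrations in three independent runs. Dye-loaded CHRM1-CHO cells were exposed 5 min at room temperature before stimulation by acetylcholine added at 50nM. Intracellular calcium was read kinetically on FDSS for 3 min.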

[13] = target: Muscarinic acetylcholine receptor M1 (Homo sapiens) (UniProt P11229); experiment: Cholinergic receptor muscarinic 1 (CHRM1) small molecule agonists, cell-based qHTS assay (AID 1963589); note: nearly all actives have a fitted effect of over 35% in size
Method in brief: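 Calcium flux read-out: kinetic fluorescence at 1 sec intervals after pin-tool compound addition to dye-loaded CHRM1-CHO cells (human M1). Agonist mode; 15 concentrations tested in triplicate independent runs.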

[14] = cAMP Responsive Elements (CRE) small molecule antagonists, cell-based qHTS assay (AID 1963591; active = well fitted inhibition curve with a large enough effect in the signal ratio in the repeat runs, not every such curve was filed as active; the % refers to the signal ratio)
Method in brief: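 HEK293T CRE-bla; 18 h preincubation; compound pin-transfer; NKH477 0.25 uM final, 3 h, 37 C; LiveBLAzer FRET substrate 2 h RT.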

[15] = target: Beta-2 adrenergic receptor (Homo sapiens) (UniProt P07550); experiment: Adrenergic beta2 receptor (ADRB2) small molecule antagonists, cell-based qHTS assay (AID 1963592); note: series mostly up to about 92 µM; nearly all actives have a fitted effect of over 50% in size
Chain of Beta-2 adrenergic receptor (Homo sapiens) (P07550 whole entry, looked up): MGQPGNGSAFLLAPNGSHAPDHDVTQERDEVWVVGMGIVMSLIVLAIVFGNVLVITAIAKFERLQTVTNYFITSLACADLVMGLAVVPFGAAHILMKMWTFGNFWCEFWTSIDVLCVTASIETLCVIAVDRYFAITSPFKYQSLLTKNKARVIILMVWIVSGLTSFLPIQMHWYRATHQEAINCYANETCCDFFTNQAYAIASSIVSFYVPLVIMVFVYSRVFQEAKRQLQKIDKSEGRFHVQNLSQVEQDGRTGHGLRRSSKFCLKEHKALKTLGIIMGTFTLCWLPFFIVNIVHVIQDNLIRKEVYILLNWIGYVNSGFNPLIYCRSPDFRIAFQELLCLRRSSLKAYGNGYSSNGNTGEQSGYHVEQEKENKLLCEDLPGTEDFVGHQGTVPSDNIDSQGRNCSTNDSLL
Method in brief: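 Assay format: CHO-ADRB2 cells, 18-20hr seeding at 37C/5% CO2, then compound plus 1nM isoproterenol agonist mix for 0.5hr RT. Homogeneous time-resolved fluorescence cAMP detection after 1hr, expressed as 665/615 nm ratio.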

[16] = target: D(2) dopamine receptor (Homo sapiens) (UniProt P14416); experiment: Dopamine D2 receptor (DRD2) small molecule agonists, cell-based qHTS assay (AID 1963594); note: nearly all actives have a fitted effect of over 35% in size
Chain of D(2) dopamine receptor (Homo sapiens) (P14416 whole entry, looked up): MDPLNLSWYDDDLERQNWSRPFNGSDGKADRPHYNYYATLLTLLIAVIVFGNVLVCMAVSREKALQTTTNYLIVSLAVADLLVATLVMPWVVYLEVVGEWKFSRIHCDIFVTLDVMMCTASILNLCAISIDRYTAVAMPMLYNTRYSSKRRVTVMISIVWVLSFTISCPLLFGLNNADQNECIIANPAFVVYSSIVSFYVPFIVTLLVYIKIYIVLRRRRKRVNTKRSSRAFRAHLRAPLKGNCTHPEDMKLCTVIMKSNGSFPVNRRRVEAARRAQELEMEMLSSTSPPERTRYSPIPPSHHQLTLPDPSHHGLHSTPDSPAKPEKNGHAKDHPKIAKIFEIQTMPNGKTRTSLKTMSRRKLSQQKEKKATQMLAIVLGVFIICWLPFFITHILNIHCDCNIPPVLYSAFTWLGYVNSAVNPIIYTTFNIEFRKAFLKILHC
Method in brief: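 cAMP accumulation in DRD2-HEK293 cells measured by HTRF after 1 h detection; compounds added 10 min before NKH477 (200nM […]) forskolin-analogue stimulation, 30 min at room temperature, with Ro20-1724 present at 0.1 mM final.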

[17] = target: D(2) dopamine receptor (Homo sapiens) (UniProt P14416); experiment: Dopamine D2 receptor (DRD2) small molecule antagonists, cell-based qHTS assay (AID 1963595; active = well fitted inhibition curve with a large enough effect in the signal ratio in the repeat runs, with a control signal flat; the % refers to the signal ratio; note: potency is the fitted concentration of half-maximal effect)
Method in brief: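 Cells were plated and grown for 24 h at 37 °C. Ro20-1724 (0.1 mM final) went in first, then compound for 10 min. NKH477 (200 nM) with quinpirole (12 nM) followed for 30 min at RT, then HTRF detection reagents for 1 h.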

[18] = target: 5-hydroxytryptamine receptor 2A (Homo sapiens) (UniProt P28223); experiment: 5-hydroxytryptamine receptor 2A (HTR2A) small molecule agonists, cell-based qHTS assay (AID 1963587); note: nearly all actives have a fitted effect of over 30% in size
Method in brief: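 Kinetic calcium-flux fluorescence (2 min, 1 sec intervals) after compound addition in agonist mode. HTR2A-CHO cells were cultured 18 h, then dye-loaded 1 h at 37 C.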

[19] = cAMP Responsive Elements (CRE) small molecule agonists, cell-based qHTS assay (AID 1963590)
Method in brief: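 Beta-lactamase reporter readout: LiveBLAzer B/G FRET substrate, 2 h at room temperature, added after 3 h compound treatment of CRE-bla HEK 293T cells at 37 C/5% CO2.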

[20] = target: Beta-2 adrenergic receptor (Homo sapiens) (UniProt P07550); experiment: Adrenergic beta2 receptor (ADRB2) small molecule agonists, cell-based qHTS assay (AID 1963593);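 note: CHO cells stably overexpressing human ADRB2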
Method in brief: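 CHO cells stably over-expressing ADRB2 were plated overnight at 37C, then dosed with compounds plus a stimulation mix containing 100uM IBMX and 25uM Ro-20-1724 for 0.5hr at room temperature. cAMP was measured by HTRF competition, 1hr.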

For `N[C@@H](COP(=O)(O)O)C(=O)O`, the activity change, negative = cytotoxicity [1] was 7.74% [at 19 µM], the activity, positive = activation [2] was 0.218% [at 19 µM] and the activity change [3] was 0.11% [at 11.8 µM, active compounds read high]. The activation [4] was 0.255% [at 15.8 µM], the activation [5] was -0.0564% [at 11.8 µM] and the activation [6] was -0.646% [at 13.5 µM]. It also gave an activation [7] of -0.0703% [at 13.6 µM], an activity change, negative = cytotoxicity [8] of -1.17% [at 13.5 µM] and an activity change, negative = cytotoxicity [9] of 4.54% [at 13.5 µM]. The activation [10] was 1.58% [at 13.5 µM], the activity, negative = inhibition [11] was -2.49% [at 12.7 µM] and the activity, negative = inhibition [12] was 5.54% [at 12.6 µM]. For the same compound, the activation [13] was 11.1% [at 15.8 µM], the activity change, negative = inhibition [14] was -18.4% [at 18.9 µM] and the activity change, negative = inhibition [15] was 3.41% [at 19 µM]. The activation [16] was -3.09% [at 19 µM] and the activity change, negative = inhibition [17] was -1.71% [at 18.9 µM].

With `Cc1nc2n(c(=O)c1CCN1CCC(C(=O)c3ccc(F)cc3)CC1)CCS2` the Potency [1] was “inactive”, the Potency [2] was “inactive” and the Potency [3] was “inactive”. For the same compound, the outcome [4] was “inactive”, the outcome [5] was “inactive” and the Potency [6] was “inactive”. For the same compound, the Potency [7] was “inactive”, the Potency [8] was “inactive” and the Potency [9] was “inactive”. The Potency [10] was “inactive”, the Potency [11] was 4.1 nM (active) and the Potency [18] was “inactive”. For the same compound, the Potency [13] was “inactive”, the Potency [19] was “inactive” and the Potency [14] was “inactive”. For the same compound, the Potency [15] was “inactive”, the Potency [20] was “inactive” and the Potency [16] was “inactive”. The Potency [17] was 66.8 nM (active).

With `CC1(C)CC(O)CC(C)(C)N1` the Potency [1] was “inactive”, the Potency [2] was “inactive” and the Potency [3] was “inactive”. The outcome [4] was “inactive”, the outcome [5] was “inactive” and the Potency [6] was “inactive”. For the same compound, the Potency [7] was “inactive”, the Potency [8] was “inactive” and the Potency [9] was “inactive”. The Potency [10] was “inactive”, the Potency [11] was “inactive” and the Potency [12] was “inactive”. The Potency [13] was “inactive”, the Potency [19] was “inactive” and the Potency [14] was “inactive”. For the same compound, the Potency [15] was “inactive”, the Potency [16] was “inactive” and the Potency [17] was “inactive”.

For `CC1=CCC2C(C1)C2(C)C` (stereo not given), the Potency [1] was “inactive”, the Potency [2] was “inactive” and the Potency [3] was “inactive”. For the same compound, the outcome [4] was “inactive”, the outcome [5] was “inactive” and the Potency [6] was “inactive”. For the same compound, the Potency [7] was “inactive”, the Potency [8] was “inactive” and the Potency [9] was “inactive”. For the same compound, the Potency [10] was “inactive”, the Potency [11] was “inactive” and the Potency [18] was “inactive”. The Potency [12] was “inactive”, the Potency [19] was “inactive” and the Potency [14] was “inactive”.

In the case of `BrC(Br)C(Br)Br`, the Potency [1] is reported as “inactive”, the Potency [2] is reported as “inactive” and the Potency [3] is reported as “inactive”. For the same compound, the outcome [4] was “inactive”, the outcome [5] was “inactive” and the Potency [6] was “inactive”. The Potency [7] was “inactive”, the Potency [8] was “inactive” and the Potency [9] was “inactive”. The Potency [10] was “inactive”, the Potency [11] was “inactive” and the Potency [18] was “inactive”. For the same compound, the Potency [12] was “inactive”, the Potency [13] was “inactive” and the Potency [19] was “inactive”. For the same compound, the Potency [15] was “inactive”, the Potency [16] was “inactive” and the Potency [17] was “inactive”.

For `CC(C)(C)NCC(O)COc1cccc2c1CCC(=O)N2` (stereo not given), the Potency [1] was “inactive”, the Potency [2] was “inactive” and the Potency [3] was “inactive”. The outcome [4] was “inactive”, the outcome [5] was “inactive” and the Potency [6] was “inactive”. The Potency [7] was “inactive”, the Potency [8] was “inactive” and the Potency [9] was “inactive”. For the same compound, the Potency [10] was “inactive”, the Potency [11] was “inactive” and the Potency [18] was “inactive”. For the same compound, the Potency [12] was “inactive”, the Potency [19] was “inactive” and the Potency [14] was “inactive”. The Potency [17] was “inactive”.

For `[Cu+]`, the Potency [1] was “inactive”, the Potency [2] was 54500 nM (active) and the Potency [3] was “inactive”. The outcome [4] was “inactive”, the outcome [5] was “inactive” and the Potency [6] was “inactive”. For the same compound, the Potency [7] was “inactive”, the Potency [8] was “inactive” and the Potency [9] was “inactive”. The Potency [10] was “inactive”, the Potency [11] was “inactive” and the Potency [18] was “inactive”. The Potency [12] was “inactive”, the Potency [13] was “inactive” and the Potency [14] was “inactive”. For the same compound, the Potency [15] was “inactive” and the Potency [17] was “inactive”.
